High-throughput results deposited in PubChem BioAssay by National Center for Advancing Translational Sciences (NCATS).
Tb PFK inh = T. brucei PFK enzyme inhibition. T. brucei PFK, ADP-Glo luminescence. 0.17% of 330,000 active. O15648. Potency, µM (doses to about 57.5 µM), for inactives: at the highest dose activity, negative = inhibition, most hits filed as inhibitors; active means well fitted inhibition curve with a large enough effect; inconclusive means small, poorly fitted or top-dose-only effect, or effect the other way;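 further: potency means the concentration at half of the fitted maximal effect; 0% = uninhibited 1x PFK enzyme wells and -100% = no-enzyme wells; nearly all actives have a fitted effect of over 60% in size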
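PFK 1.25 nM, F6P 0.5 mM, ATP 0.1 mM, 0.1 M TEA pH 8.0, 5 mM MgCl2, 0.01% Tween20, 0.1% BSA; 45 min RT. ADP-Glo readout. qHTS titration up to 57 uM; curves fitted, compounds curve-classed.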
hERG WT inh = blocks the wildtype human KCNH2 potassium channel; Q12809; U2OS, BacMam KCNH2, thallium flux FluxOr; hits give low values; activity change, % at 1.84 µM; 0.37% of 340,000 active;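 active means maximum activity change below -70%; inconclusive means maximum activity change between -70% and -50%; inactive means maximum activity change above -50%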; further: on the % scale 0 is the no-effect control and ±100 the full control effect
Target sequence (Q12809 whole entry, looked up): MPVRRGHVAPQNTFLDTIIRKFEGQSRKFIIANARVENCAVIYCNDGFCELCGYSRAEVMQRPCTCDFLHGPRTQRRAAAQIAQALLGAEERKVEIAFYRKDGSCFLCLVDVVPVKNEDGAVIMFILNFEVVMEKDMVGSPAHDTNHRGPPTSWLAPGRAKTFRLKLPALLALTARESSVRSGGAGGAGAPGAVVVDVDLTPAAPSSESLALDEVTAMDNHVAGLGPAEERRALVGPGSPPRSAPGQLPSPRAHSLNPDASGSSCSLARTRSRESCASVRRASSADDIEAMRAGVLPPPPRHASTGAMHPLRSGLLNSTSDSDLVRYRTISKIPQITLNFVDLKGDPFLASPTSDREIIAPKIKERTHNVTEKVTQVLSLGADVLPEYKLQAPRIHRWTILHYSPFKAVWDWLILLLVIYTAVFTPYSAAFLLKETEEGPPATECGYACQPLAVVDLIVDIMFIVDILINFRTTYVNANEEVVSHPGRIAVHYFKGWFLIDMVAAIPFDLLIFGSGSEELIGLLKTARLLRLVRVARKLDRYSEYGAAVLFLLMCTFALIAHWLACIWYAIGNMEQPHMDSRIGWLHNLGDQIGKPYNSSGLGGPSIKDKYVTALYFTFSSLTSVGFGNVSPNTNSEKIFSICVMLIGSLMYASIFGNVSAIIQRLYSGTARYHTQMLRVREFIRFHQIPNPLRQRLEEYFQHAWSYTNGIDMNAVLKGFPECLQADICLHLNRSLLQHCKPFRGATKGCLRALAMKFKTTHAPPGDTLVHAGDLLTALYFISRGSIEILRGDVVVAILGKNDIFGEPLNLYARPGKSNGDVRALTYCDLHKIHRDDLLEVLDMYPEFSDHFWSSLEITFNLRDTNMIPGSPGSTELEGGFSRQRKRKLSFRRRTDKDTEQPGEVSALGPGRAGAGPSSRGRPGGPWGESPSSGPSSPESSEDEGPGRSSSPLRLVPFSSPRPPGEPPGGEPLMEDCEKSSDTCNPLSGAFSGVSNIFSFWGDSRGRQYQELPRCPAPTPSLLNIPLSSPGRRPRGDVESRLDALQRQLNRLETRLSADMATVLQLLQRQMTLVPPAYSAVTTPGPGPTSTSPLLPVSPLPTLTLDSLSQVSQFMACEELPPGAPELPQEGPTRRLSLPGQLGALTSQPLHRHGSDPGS
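U2OS cells were transduced with wild-type KCNH2 virus (2.03 x 10^8 / mL) for 4 h at room temperature, then cultured overnight at 37 C. Thallium flux was read with FluxOr dye. Rate constants were normalized to DMSO controls.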
KCNH2 3.1 block = inhibitors of human KCNH2 3.1 potassium channel isoform; 0.95% of 340,000 active; activity change, % (tested at about 1.8 µM); U2OS KCNH2 3.1, thallium flux FluxOr; hits give low values;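 active means maximum activity change below -70%; inconclusive means maximum activity change from -70% to -50%; inactive means maximum activity change above -50%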;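 further: thallium influx rate constant from kinetic fluorescence after stimulation buffer; on the % scale 0 is the no-effect control and ±100 the full control effect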
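Steps: virus added to U2OS suspension (4 h, RT, dark); medium with 10% FBS added, cells plated, 37 C overnight; FluxOr/Red40 loading buffer 45 min RT; stimulation buffer, 2 min kinetic read; rate constant normalized.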
PTAP TSG101 blk = blocks PTAP/TSG101 interaction to inhibit HIV-1 budding; Q99816; Fluorescence polarization, FITC-PTAP peptide / Tsg101 binding; Potency, µM (highest dose often 115 µM), inactives show at the highest dose activity change, negative = inhibition, hits mostly inhibitors; 340,000 tested, under 10 active; active means well fitted inhibition curve with a large enough effect in the main read-out, with a control signal flat, not every such curve was filed as active; inconclusive means small, poorly fitted or top-dose-only effect, or effect the other way, or a change in a side signal; inactive means no such curve, though single readings can be large or run the other way; further: potency means the concentration at half of the fitted maximal effect; % of control where 0% means no effect
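Fluorescence anisotropy tracks displacement of a FITC-tagged PTAP peptide (50 nM) from the Tsg101 binding domain (10 uM), following a 20 min room-temperature incubation at pH 7.5.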
* = called active by the depositor; ? = inconclusive; . = no result shown. This is a sample that favours compounds with a hit; in the whole collection about 1.2% have one here.

SMILES	Tb PFK inh	hERG WT inh	KCNH2 3.1 block	PTAP TSG101 blk
COc1cccc(-c2noc(-c3ccc(Cl)nc3)n2)c1	0.9%	20.1	1.1	-1.8%
COc1ccc(OC)c(NC(=O)CN2CCC(NC(=O)c3ccccc3C)CC2)c1	3.3%	-2.8	8.1	-5.7%
COc1cccc(C2Nc3ccccc3NC3=C2C(=O)CC(C)(C)C3)c1OC (stereo not drawn)	1.7%	-5.4	-0.2	-8.0%
COc1cc(C)c(CN2CCN(CC(=O)Nc3ccccc3C(=O)NC3CC3)CC2)cc1OC	0.0%	-82.6*	-106.6*	-2.5%
CC(=O)NN=C1CCC(c2ccccc2)CC1 (stereo not drawn)	-0.9%	-88.2*	1.4	-0.7%
CC(Nc1nc(-c2ccc(F)cc2)cs1)c1nc2cc(C(F)(F)F)ccc2n1CCCO (stereo not drawn)	.	-15.9	-11.6	-9.6%
O=C(Nc1ccc(CN2CCOCC2)cc1)c1ccc(Br)o1	-10.0%	-1.7	11.5	-5.3%
Fc1ccc(-n2cc(CNCCc3cccnc3)c(-c3ccccc3Cl)n2)cc1	-8.7%	70.5	-73.6*	0.6%
CS(=O)(=O)N1CCN(c2ccccc2NC(=O)Cc2ccccc2)CC1	-3.0%	5.2	4.7	-5.7%
O=C(CN1CCC(Cc2ccccc2)CC1)N1CCc2ccccc2C1	-1.8%	-34.7	-89.7*	-2.1%
O=C(O)c1cccc(N/N=C/c2cccc3ccccc23)c1	-1.9%	1.1	-72.7*	0.2%
CCOC(=O)c1ccc2[nH]c3c(c2c1)CCCC3C(=O)OCC (stereo not drawn)	-4.3%	9.1	15.2	-7.2%
Cc1ccc(-n2cc(CN3CCNC(=O)CC3)c(-c3ccc(F)cc3)n2)cc1	-3.3%	-4.3	2.4	-0.6%
COc1ccc(NC(=O)N(C)C[C@@H]2OCc3cnnn3CCCC(=O)N([C@@H](C)CO)C[C@H]2C)c(OC)c1	.	0.2	5.7	.
C=CCNC(=O)/C(=C\c1ccc(OC)cc1)NC(=O)c1ccc([N+](=O)[O-])cc1	7.2%	8.9	-36.5	-0.4%
O=c1c(-c2ccc3c(c2)OCCO3)coc2cc(OC3OC(CO)C(O)C(O)C3O)ccc12 (stereo not drawn)	-2.7%	1.8	-6.4	-0.6%
Cc1ccc(C(C)NC(=O)c2cccs2)cc1 (stereo not drawn)	.	0.6	0.6	6.4%
CN1CCN(c2nc(-c3ccco3)cc(C(F)(F)F)n2)CC1	1.9%	43.7	-5.7	-10.7%
CCOP(=O)(OCC)C(Nc1ccccc1)c1ccco1 (stereo not drawn)	0.1%	-4.4	-118.1*	-6.7%
c1ccc2c(c1)COC(CNC1CCCCC1)OC2	0.0%	.	39.3	-7.3%
COc1cc2c(cc1OC)[C@@H](NC(=O)Cc1ccc(F)cc1)[C@H](OCc1ccccc1)C2	3.5%	-15.7	-131.4*	-0.1%
COc1ccc(N(Cc2cc3cccc(C)c3[nH]c2=O)S(C)(=O)=O)cc1	0.1%	-25.2	-82.3*	-7.9%
CC(C)(Oc1ccc(Cl)cc1)C(=O)Nc1ccc(S(=O)(=O)Nc2ncccn2)cc1	-0.6%	-0.6	-9.9	-0.1%
CCN1CCN(C(c2cccs2)C(C)NS(=O)(=O)c2ccccc2)CC1 (stereo not drawn)	-4.0%	1.7	7.6	-0.4%
O=C(NC12CC3CC(CC(C3)C1)C2)c1ccc(S(=O)(=O)N2CCOCC2)cc1	-0.6%	2.3	-109.3*	-3.3%
SMILES	Tb PFK inh	hERG WT inh	KCNH2 3.1 block	PTAP TSG101 blk
COc1ccc(CNC(=O)O[C@H]2CN(C(=O)OC(C)C)N(C(=O)OC(C)C)[C@@H]3CN(S(=O)(=O)c4ccc(C)cc4)C[C@]23O)cc1OC	.	-2.0	-1.0	.
CSc1ccc(CN2CCC(Oc3ccc(C(=O)N4CCCC4)cc3)CC2)cc1	-1.2%	52.2	-43.1	-4.7%
O=C(COC(=O)c1ccc(S(=O)(=O)Nc2ccccc2)cc1)NCCC1=CCCCC1	-2.1%	-2.8	-5.2	0.2%
COc1ccc(S(=O)Cc2ccc(C(=O)NCc3cccc(OC)c3)o2)cc1 (stereo not drawn)	-1.0%	-1.1	11.0	-1.6%
Cc1ccc(S(=O)(=O)N2CCN(CC(=O)N/N=C\C(Cl)=C\c3ccccc3)CC2)cc1	-4.1%	-130.1*	-196.9*	-0.7%
COc1ccc(CNCC(O)(c2ccc(F)cc2)c2ccc(F)cc2)cc1	-5.4%	7.9	-104.9*	-11.2%
O=C(c1ccc(Cl)cc1)N1CCC(O)(CSc2ccc(Cl)cc2)CC1	-6.9%	-28.5	-88.8*	-2.8%
Cc1ccc(CS(=O)Cc2ccc(C(=O)NCCCc3ccccc3)o2)cc1 (stereo not drawn)	.	-0.6	-3.4	.
CC/C(C)=N/Nc1cccc([N+](=O)[O-])c1	0.0%	-8.5	-93.1*	-4.7%
COc1ccccc1NC(=O)C(C)N(C)Cc1ccc(Cl)s1 (stereo not drawn)	1.2%	2.7	24.7	-6.3%
CCN(CC)c1ccc(CNc2nc3ccccc3n2CCN2CCOCC2)cc1	-2.0%	22.6	-77.2*	1.0%
Cc1ccc(C)c(C(=O)CCC(=O)Nc2ccc(N3CCN(C)CC3)cc2C)c1	5.7%	-47.8	-121.8*	1.2%
O=C(C1CCCO1)N1CCN(Cc2c(O)ccc3ccccc23)CC1 (stereo not drawn)	-3.9%	-14.0	-94.9*	0.7%
CN1CCN(Cc2cccc(Oc3ccccc3)c2)CC1	1.1%	-12.8	-6.4	-0.5%
Cc1c2cc(O)c(=O)cc-2oc2cc(O)c(O)cc12	3.38µM*	58.6	3.6	?
CC(C)C1COS(=O)(=O)NC1CC(=O)SC(C)(C)C (stereo not drawn)	-1.8%	-8.0	-5.9	0.8%
O=C(c1ccco1)N1CCN(S(=O)(=O)c2ccc(S(=O)(=O)NC3CC3)cc2)CC1	-3.4%	11.5	-82.8*	-2.9%
O=C(COC(=O)c1cc(S(=O)(=O)N2CCOCC2)ccc1O)Nc1cc(S(=O)(=O)N2CCCC2)ccc1Cl	0.3%	-146.5*	-193.9*	-3.2%
O=C(NCCc1nc2ccccc2[nH]1)/C(=C/c1ccc2c(c1)OCO2)NC(=O)c1ccccc1Cl	2.5%	?	-76.8*	-7.6%
COc1ccc(-c2[nH]ncc2CNCCn2cccn2)c(F)c1	-6.4%	1.3	-137.9*	-7.8%
Cc1ccc2nc(CCc3nc4ccc(C)cc4[nH]3)[nH]c2c1	1.6%	18.0	-16.1	0.0%
COc1ccc(C[C@H]2CN3C(=NC[C@@H]3C(C)C)N2C[C@H](C)NC(=O)c2ccc(C)c(Br)c2)cc1	-1.5%	-18.0	-40.6	-0.7%
O=C(NCCCc1ccccc1)c1ccc(CS(=O)Cc2ccc(Cl)cc2)o1 (stereo not drawn)	-3.0%	-43.9	-85.5*	-0.6%
